Inconclusive results are not listed. Active and inactive are the calls of the source. Calls follow the shape of the dose curve; as a rule, active = well fitted inhibition curve with a large enough effect; inconclusive = small, poorly fitted or top-dose-only effect; inactive = flat fitted curve, though single readings scatter.
How the values were obtained:
Assay in all cases: qHTS profiling for inhibitors of Plasmodium falciparum proliferation (AID 504749); also: nearly all actives have a fitted effect of over 60% in size
Conditions in all cases: P. falciparum in erythrocytes, SYBR Green DNA, 72 h; series mostly up to 28.7 µM
CP201 = tested on: CP201
How it was run: (§1)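 Infected RBCs, 0.3% parasitemia/2.5% Hct final; cpd 72 h, 37 C, 5% CO2; lysis buffer with saponin/triton/SYBR Green I, o/n RT dark; FI 485/535; norm. to artemisinin (0.29 uM) and DMSO.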

CP203 = tested on: CP203
How it was run: as §1

CP211 = tested on: CP211
How it was run: as §1

CP215 = tested on: CP215
How it was run: as §1

CP217 = tested on: CP217
How it was run: as §1

CP237 = tested on: CP237
How it was run: as §1

CP238 = tested on: CP238
How it was run: as §1

CP247 = tested on: CP247
How it was run: as §1

CP250 = tested on: CP250
How it was run: as §1

CP252 = tested on: CP252
How it was run: as §1

Measured: Potency
Potency is read from the fitted curve at half-maximal effect.

O=P(O)(O)OP(=O)(O)OP(=O)(O)O
inactive: all assays above

[O]=[Bi][O]C(=O)[O][Bi]=[O]
inactive: all assays above

CN1CCC(OC(=O)C(Oc2ccc(Cl)cc2)Oc2ccc(Cl)cc2)CC1
inactive: all assays above

O=C1c2ccccc2C(=O)c2c1ccc(O)c2O
inactive: all assays above

NC(=O)CC[C@@H]1NC(=O)[C@H](Cc2ccccc2)NC(=O)[C@H](Cc2ccc(O)cc2)NC(=O)[C@@H](N)CSSC[C@@H](C(=O)N2CCC[C@H]2C(=O)N[C@@H](CCCN=C(N)N)C(=O)NCC(N)=O)NC(=O)[C@H](CC(N)=O)NC1=O
inactive: all assays above

NCCN
inactive: all assays above

COC1=C(OC)C(=O)C(C/C=C(\C)CC/C=C(\C)CC/C=C(\C)CC/C=C(\C)CC/C=C(\C)CC/C=C(\C)CC/C=C(\C)CC/C=C(\C)CC/C=C(\C)CCC=C(C)C)=C(C)C1=O
inactive: all assays above

COC(=O)CC[C@H](N)C(=O)O
inactive: all assays above

CNC(=O)c1c(I)c(C(=O)NCC(=O)Nc2c(I)c(C(=O)O)c(I)c(C(=O)NCCO)c2I)c(I)c(N(C)C(C)=O)c1I
inactive: all assays above

CC(O)CN(C)C (stereo not given)
inactive: all assays above

COc1cc(S(C)=O)ccc1-c1nc2ncccc2[nH]1 (stereo not given)
inactive: all assays above

O=[N+]([O-])c1c(Cl)cccc1-c1c[nH]cc1Cl
inactive: all assays above

Cc1cccc(C)c1NC(=O)C1CCCCN1C (stereo not given)
inactive: all assays above

CNC(=O)OCc1cccc(COC(=O)NC)n1
inactive: all assays above

CC1CC(OC(=O)C(O)c2ccccc2)CC(C)(C)C1 (stereo not given)
inactive: all assays above

CCCCC(CC)COS(=O)(=O)O (stereo not given)
inactive: all assays above

C=CCN1CCCC1CNC(=O)c1cc(S(N)(=O)=O)cc(OC)c1OC (stereo not given)
inactive: all assays above

OCC1(CO)COC(C(Cl)(Cl)Cl)OC1
inactive: all assays above

C=C(C)C1CC=C(C)CC1 (stereo not given)
inactive: all assays above

NC(=S)NS(=O)(=O)c1ccc(N)cc1
inactive: all assays above

CC12CCC(C[N+](C)(CCC[N+](C)(C)C)C1)C2(C)C (stereo not given)
inactive: all assays above

CC/C(=C(/CC)c1ccc(OP(=O)(O)O)cc1)c1ccc(OP(=O)(O)O)cc1
inactive: all assays above

O=C(OCc1ccccc1)c1ccc(O)cc1
inactive: all assays above

FC(F)OC(Cl)C(F)(F)F (stereo not given)
inactive: all assays above

FCOC(C(F)(F)F)C(F)(F)F
inactive: all assays above

CCCCCCCCCCCC(=O)N(CCO)CCO
inactive: all assays above

O=C(O)Cc1nn(Cc2ccc(Br)cc2F)c(=O)c2ccccc12
inactive: all assays above

OC[C@H]1O[C@@](CO)(O[C@H]2O[C@H](CO)[C@@H](O)[C@H](O)[C@H]2O)[C@@H](O)[C@@H]1O
inactive: all assays above

CC1=CC(=C(c2ccc(N)cc2)c2ccc(N)cc2)C=CC1=N
active: CP201 5.36 µM | CP203 4.26 µM | CP211 4.26 µM | CP215 4.78 µM | CP217 3.55 µM | CP237 3.16 µM | CP238 3.55 µM | CP247 1.12 µM | CP250 1 µM | CP252 3.16 µM

C[C@H](CCC(=O)O)[C@H]1CC[C@H]2[C@@H]3CC[C@@H]4C[C@H](O)CC[C@]4(C)[C@H]3C[C@H](O)[C@]12C
inactive: all assays above

O=C(O)CCCC/C=C(\c1ccccc1)c1cccnc1
inactive: all assays above

N=C(N)n1cccn1
inactive: all assays above

CCCCCCCCCCCCCCCCCC[N+](C)(C)CCC[Si](OC)(OC)OC
inactive: all assays above

C[Si](C)(C)O[Si](C)(C)C
inactive: all assays above

O=C(/C=C/c1cccc(F)c1)NC1CC1
inactive: all assays above

COC(=O)CCC[N+](C)(C)C
inactive: all assays above

NC(=O)[C@H]1O[C@@H](O)[C@H](O)[C@@H](O)[C@@H]1O
inactive: all assays above

NCCO/C=C/[C@H](N)C(=O)O
inactive: all assays above

O=C(O)CCC/C=C\C[C@@H]1[C@@H](/C=C/[C@@H](O)COc2cccc(Cl)c2)[C@H](O)C[C@@H]1O
inactive: all assays above

NCC[C@H](O)C(=O)N[C@@H]1C[C@H](N)[C@@H](O[C@H]2O[C@H](CN)CC[C@H]2N)[C@H](O)[C@H]1O[C@H]1O[C@H](CO)[C@@H](O)[C@H](N)[C@H]1O
inactive: all assays above

O=C(O)Cc1cc(I)c(Oc2ccc(O)c(I)c2)c(I)c1
inactive: all assays above

CCN(CC)C(=S)S
inactive: all assays above

O=C(NNCS(=O)(=O)O)c1ccncc1
inactive: all assays above

From PubChem BioAssay (NCATS)
